# Only some compounds are listed: those with a hit (about 6.7% of all), similar ones and a draw of the others.
# MCF10A rerep: induces DNA re-replication in MCF 10a normal breast cells. MCF 10A DNA re-replication, Hoechst nuclear intensity, 48 h. Potency, µM (titrated, usually from 46.1 µM), for inactives: top-dose activity, positive = re-replication, actives largely listed as activators. actives 2.9% (n = 350,000). AID 624296; further: % of control where 0% means no effect; nearly all actives have a fitted effect of over 50% in size
# KB-3-1 tox: KB-3-1 parental cell cytotoxicity; KB-3-1 viability, CellTiter-Glo ATP luminescence, 72 h; Potency, µM (top dose mostly 46.1 µM), most hits filed as cytotoxic; actives 1.4% (n = 400,000); further: on the % scale 0 is the no-effect control and ±100 the full control effect; nearly all actives have a fitted effect of over 60% in size
#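 Cytotoxicity in the drug-sensitive parental line KB-3-1 was scored as loss of CellTiter-Glo luminescence following 72 h incubation with compound. Values come from curve fitting of normalized concentration-response data.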
# KB-V1 cytotox: KB-V1 MDR subline cytotoxicity; KB-V1 MDR cells viability, CellTiter-Glo, 72 h; Potency, µM (series often up to 46.1 µM), hits mostly cytotoxic; actives 3.4% (n = 400,000); AID 1347076; further: on the % scale 0 is the no-effect control and ±100 the full control effect; nearly all actives have a fitted effect of over 60% in size
#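 qHTS viability screen in drug-selected KB-V1 MDR cells: 72 h compound treatment at 37 degrees C, ATP luminescence end point.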
# PINK1 expr mod: changes PINK1 expression. Potency, µM (series often up to 76.6 µM), for the others: at the top dose activation (PINK1 increase), usual class: activators. AID 624263. PINK1 immunofluorescence, high-content cytometry, 24 h. actives 0.2% (n = 410,000); active means well fitted activation curve with a large enough effect; inconclusive means small, poorly fitted or top-dose-only effect; cell line not stated here; further: % of control where 0% means no effect; nearly all actives have a fitted effect of over 65% in size
#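 Readout is PINK1 immunofluorescence, quantified alongside mitochondrial, cell and nuclear markers by laser-scanning microplate cytometry. Cells from a stable line were exposed to compound titrations (5 concentrations) for 24 hours, with CCCP controls.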
# SW480 rereplic: DNA re-replication induction in SW480 cells | SW480 DNA re-replication, Hoechst DNA content imaging, 48 h | Potency, µM (highest dose often 46.1 µM), for the others: at the highest dose re-replication activation, actives largely listed as activators | actives 1.8% (n = 340,000); further: % of control where 0% means no effect; nearly all actives have a fitted effect of over 55% in size
#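 Compounds, transferred as 23 nL by pin tool, were incubated with cells for 48 hr; DNA content per nucleus was then quantified by Hoechst staining and fluorescence plate imaging.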
# Starred values were filed as active, the others as inactive; i = inactive; ? = inconclusive; nt = not tested or not shown; ! = not confirmed by another sample; [ ] = remark or other dose. Unless noted, the call rests on the fitted dose curve; in most records, active means well fitted curve in the direction sought with a large enough effect; inconclusive means small, poorly fitted or top-dose-only effect, or another doubt; inactive means no such curve, though single readings can be large; an effect the other way counts as inactive or inconclusive. Potency means the concentration at half of the fitted maximal effect.
SMILES,MCF10A rerep,KB-3-1 tox,KB-V1 cytotox,PINK1 expr mod,SW480 rereplic
Cc1ccc(C2c3c(-c4cc(C)ccc4O)n[nH]c3C(=O)N2Cc2ccco2)cc1 (configuration not stated),nt,i,?,4%,nt
COc1ccc2sc(-c3ccc(N(C)C)cc3)c(C#Cc3cncn3C)c2c1,?,10µM*,?,-1%,1.3µM*
CCc1ccc(OCc2n[nH]c(=S)n2C(C)CCCC(C)C)cc1 (configuration not stated),13µM*,i,i,5%,-3%
O=C(c1ccccc1)c1nn(-c2ccc(Cl)cc2)c(=O)cc1C(F)(F)F,12µM*,?,18µM*,-1%,?
O=C(Nc1ccccc1[N+](=O)[O-])c1cc(S(=O)(=O)N2CCOCC2)cs1,23µM*,nt,nt,0%,?
Cc1[nH]n2c(=O)c3c(nc2c1-c1ccccc1)CCC3,25%,i,i,-2%,7%
CSc1nc2ccc(Cl)cc2[nH]1,11%,i,i,-5%[38.3 µM],-1%
COc1ccc(S(=O)(=O)Nc2cc3c4c(c2)C(C)C(=O)N4CCC3)cc1OC (configuration not stated),0%,i,i,1%,-581%
COc1cccc(/C=N/N2CCN(c3ccccc3OC)CC2)c1,-2%,i,12µM*,2%[38.3 µM],-17%
CCCC1NC(=O)c2cccnc2-n2c1nc1ccc(OC)cc1c2=O (configuration not stated),nt,i,i,1%,nt
CN(C)c1ccc(C=c2c3ccccc3n3c2c2c([n+]3C)CCCC2)cc1,?,?,i,-1%,-2%
COc1ccc(Sc2ccc(-c3nc4cnccn4c3NC3CCCCC3)cc2OC)cc1,3.3µM*,?,?,21%,18µM*
CCn1ccc(C(=O)NC2=NCCS2)n1,-67%,i,i,2%,23µM*
C[C@H](NC(=O)c1nc[nH]c1C(=O)NC(c1ccccc1)c1ccccc1)C(=O)OC(C)(C)C,23%,?,8.2µM*,-2%,-14%
C=C(C)CNC(=S)NNC(=O)CCn1c2ccccc2c2ccccc21,?,?,18µM*,-1%,?
CCc1ccc(CNC(=O)c2ccc3nc(SCc4ccc(F)cc4)n(C)c3c2)cc1,nt,i,i,2%,nt
COc1cccc(N2CCN(S(=O)(=O)c3cc4c(cc3Cl)NC(=O)CO4)CC2)c1,13%,i,i,4%,1%
CCC(C)(C(=O)NC1CCCCC1)N(Cc1cccs1)C(=O)Cc1cccs1 (configuration not stated),18%,i,13µM*,4%,0%
N#CC1=C(N)Oc2cc(N)ccc2C1c1ccccc1F (configuration not stated),18µM*,?,7.3µM*,6%,18µM*
Cc1[nH]c2ccccc2c1C(O)CN1CCN(c2cccc(C(F)(F)F)c2)CC1 (configuration not stated),?,15µM*,?,-1%,-2%[9.22 µM]
CCc1ccc(OCC(=O)N2CCc3ccccc32)cc1,19%,i,i,-2%,-8%
Cc1ccc(OCc2nnc(SCC(=O)Nc3cccc4ccccc34)n2-c2ccccc2)cc1,18µM*,i,?,2%,9%
CCN(CC)S(=O)(=O)c1cccc(NC(=O)C(=O)c2c(-c3ccccc3)cc3ccccn23)c1,7%,i,3.3µM*,1%,2%
CCn1ncc(C2=NOC(C(=O)Nc3c(C)n(C)n(-c4ccccc4)c3=O)C2)c1C (configuration not stated),0%,i,i,0%,-10%
OC1(c2cccnc2)CCN(Cc2ccc3c(c2)CN(Cc2cccc(F)c2F)CCO3)CC1,nt,nt,nt,-1%,nt
SMILES,MCF10A rerep,KB-3-1 tox,KB-V1 cytotox,PINK1 expr mod,SW480 rereplic
Cn1cnnc1SCC(=O)NNC(=O)COc1ccc(Cl)cc1,0.58µM*,i,?,2%,-17%
CCS/C(N)=N/N=C/c1cc(C)ccc1O,8%,i,i,-3%,?
Cc1cccc(C)c1OCc1cc(C(=O)N2CCN(c3ccc(F)cc3)CC2)no1,?,i,i,2%,3%
O=C(NNC(=O)c1cccc(S(=O)(=O)N2CCN(c3ccccc3)CC2)c1)c1ccc(Cl)cc1,?,i,16µM*,-1%,-4%
COc1cc2c(cc1OC)C(c1ccc(F)cc1)N(c1ccccc1)C(=O)C2 (configuration not stated),nt,i,i,-1%,nt
CC(=O)NC(c1ccc(C)cc1)c1cc(Cl)c2cccnc2c1O (configuration not stated),?,5.8µM*,?,-2%,2.9µM*
CCNC(=O)c1cc2c(c(-c3cccc(-c4cccc(C(=O)N(C)C)c4)c3)n1)[C@@H](CCO)N(S(=O)C(C)(C)C)C2 (some centres not stated),nt,i,i,5%,nt
CN(C)c1ccc(/C=C/c2ccnc3ccccc23)cc1N,nt,i,i,7%,nt
Cc1ccc(S(=O)(=O)CCSC(=N)N)cc1,18µM*,i,i,1%,6.5µM*
O=C(O)CN(CCN(CC(=O)O)CC(=O)O)CCN(CC(=O)O)CC(=O)O,-8%[0.169 µM],nt,nt,nt,24µM*!
CCOc1ccc(-n2c(=O)c3c4c(sc3n(CC(=O)NC(C)CC)c2=O)CCCC4)cc1 (configuration not stated),nt,i,?,2%,nt
CCOc1ccc(N2C(=O)S/C(=C\c3ccc(O)c(OC)c3)C2=O)cc1,0%,i,i,24%,?
CCN(CCO)C(=O)c1cnn(-c2ncc3c(n2)-c2ccccc2CCC3)c1C1CC1,nt,nt,nt,0%,nt
COc1ccc(OCCSc2nnc(CCNC(=O)c3ccc(OC)cc3)n2C)cc1,4%,i,18µM*,-4%[38.3 µM],-1%
CCCc1nc2sc3c(SCC(=O)NCc4ccco4)ncnc3c2c2c1CCC2,9.2µM*,?,12µM*,?,15µM*
